Test results reported in PubChem BioAssay AID1051 (The Scripps Research Institute Molecular Screening Center, 2008).
Among all 99,000 compounds or so, about 340 (0.34%) were called active. No stated cut-off is given here; in the data, active means TR-FRET ratio above about 2300; inactive means the rest. For the sample, actives were picked, then their nearest neighbours and some compounds at random.

assay: TR-FRET detection interference compounds, primary screen, artefact control for PPARgamma SRC-1 recruitment agonists, biochemical, TR-FRET emission ratio (AID 1051); conditions: TR-FRET detection artefact counter-screen, at 8 µM, hits give high values

SMILES | TR-FRET ratio
CC(C)CC(CC(C)C)=NNC(=O)c1ccc(CSc2nncn2C)cc1 | 1890 (inactive)
CC(C)N(C(=O)Cn1cc(SCC(=O)N2CCCC2)c2ccccc21)C(C)C | 1650 (inactive)
CC(NC(=O)CCC(=O)N1CCN(S(=O)(=O)c2ccc(Cl)cc2)CC1)c1ccccc1 (centres undefined) | 2170 (inactive)
O=C(COC(=O)c1cc(S(=O)(=O)N2CCCCC2)ccc1Cl)NCc1ccco1 | 1930 (inactive)
CN1CCN(CC#CCC2(O)c3ccccc3-c3ccccc32)CC1 | 1610 (inactive)
COC(=O)c1ccc(NC(=S)Nc2cccc(C)n2)cc1 | 1830 (inactive)
N#Cc1c(NC(=O)C2CC(Cl)=CCC2C(=O)O)sc2c1CCCCC2 (centres undefined) | 1990 (inactive)
COC(=O)c1onc(-c2c(OC)cc(OC)cc2OC)c1C(=O)OC | 1640 (inactive)
COc1cc(C(=O)OCc2ccc([N+](=O)[O-])cc2)cc(OC)c1OC | 1470 (inactive)
CCOc1ccc(N(CC(=O)NCCc2ccc(OC)cc2)S(C)(=O)=O)cc1 | 1790 (inactive)
COc1ccc(OCC(=O)Nc2nnc(-c3ccco3)s2)cc1 | 2500 (active)
CCNc1ccc(C(=O)OCC(=O)N2c3ccccc3NC(=O)C2(C)C)cc1[N+](=O)[O-] | 1810 (inactive)
CCC1CO/C(=C(\C(=C(Cl)Cl)N2CCOCC2)[N+](=O)[O-])N1 (centres undefined) | 1830 (inactive)
CCC(=O)N(Cc1cc2ccccc2[nH]c1=O)c1ccc(OC)cc1 | 1990 (inactive)
O=C(COC(=O)c1cc(-c2cccs2)nn1-c1ccccc1)Nc1cc([N+](=O)[O-])ccc1Cl | 2060 (inactive)
CCn1c(=O)cc(SCC(=O)NCCC2=CCCCC2)c2ccccc21 | 2120 (inactive)
O=S(=O)(NCc1ccccc1)c1ccc(S(=O)(=O)N2CCCC2)cc1 | 1770 (inactive)
O=C(O)Cc1ccc(-c2ccccc2)cc1 | 1790 (inactive)
CC(=O)N(CCCN(C)C)c1nc2ccc(C)cc2s1 | 2080 (inactive)
CC(C)n1c(=O)[nH]c2cc(C(=O)Nc3ccccc3)ccc21 | 1850 (inactive)

SMILES | TR-FRET ratio
CC(=O)Nc1ccc(/C=N/NC(=O)c2cccs2)cc1 | 1750 (inactive)
O=C(Nc1cccnc1)c1ccc(Cl)cc1[N+](=O)[O-] | 2040 (inactive)
CCOCCCNC(=S)N1CCC(NC(=O)C2CCCCC2)CC1 | 1730 (inactive)
C/C(CC(=O)Nc1cccc(F)c1)=N\NC(=O)C(=O)NC1CCCCC1 | 1840 (inactive)
Cc1nc(N)c(Br)c(C)c1Br | 1890 (inactive)
CN(NC(=O)C1CC(=O)N(c2ccccc2)C1)C1=NS(=O)(=O)c2ccccc21 (centres undefined) | 1810 (inactive)
COc1ccc(-n2nnnc2SCC(=O)NCc2cccs2)cc1 | 1830 (inactive)
C=CCn1c(=NC(=O)c2cccs2)sc2cc(NC(C)=O)ccc21 | 2340 (active)
O=C(N/N=C/c1ccc([N+](=O)[O-])o1)c1cccc(S(=O)(=O)N2CCOCC2)c1 | 2000 (inactive)
CSc1nc2c(c(=O)[nH]1)C(c1cccc(Cl)c1Cl)CC(=O)N2 (centres undefined) | 1770 (inactive)
Cc1ccc(N2C(=O)C(CC(=O)Nc3cccc(F)c3)N(CCc3ccncc3)C2=O)cc1 (centres undefined) | 1810 (inactive)
CCN(CC)P(=O)(Nc1ccc(SC(F)F)cc1)c1ccc(N(C)C)cc1NC(=O)c1ccco1 (centres undefined) | 1800 (inactive)
COC(=O)c1ccc(CN2CCN(CCCc3ccccc3)C(CCO)C2)cc1 (centres undefined) | 1770 (inactive)
CC(NC(=O)COC(=O)c1ccc2c(c1)OCO2)c1ccccc1 (centres undefined) | 1700 (inactive)
Cc1ccc(-c2nc(-c3cccnc3)sc2CC(=O)Nc2ccc(C)c(Cl)c2)cc1 | 2930 (active)
O=C(CSc1cccc[n+]1[O-])NCCCc1ccccc1 | 1620 (inactive)
CC(=O)N/N=C(\C)c1ccc(Br)cc1Br | 1740 (inactive)
Cc1cccc(NC(=O)c2ccc3ccccc3n2)n1 | 2320 (active)
Cc1ccc(C(=O)NC(=S)Nc2ccccc2C)cc1 | 1630 (inactive)
CC(C)CNC(=O)C(=O)Nc1ccc(N(C)C)cc1 | 1880 (inactive)

SMILES | TR-FRET ratio
O=S(=O)(c1ccc(-c2ccccc2)cc1)N1CCCC1 | 1580 (inactive)
COc1cccc(NC(=S)NCc2ccccn2)c1 | 1990 (inactive)
Cn1c(N)c(C(=O)COC(=O)c2ccccc2NCc2ccco2)c(=O)n(C)c1=O | 1870 (inactive)
O=S(=O)(Nc1cc(S(=O)(=O)N2CCOCC2)ccc1N1CCCC1)c1cccs1 | 1650 (inactive)
Clc1cccc(-c2nc(NCC3CCCO3)c3ccccc3n2)c1 (centres undefined) | 1630 (inactive)
CCN(CC)C(=O)Cn1cc(S(=O)(=O)CC(=O)NCc2ccc3c(c2)OCO3)c2ccccc21 | 1870 (inactive)
CCc1ccc(CN(C)C(=O)CCc2nnc(-c3ccc(-c4ccccc4)cc3)o2)nc1 | 1540 (inactive)
Cc1cc(NC(=O)COC(=O)c2ccc(F)c(S(=O)(=O)N3CCOCC3)c2)no1 | 1740 (inactive)
O=C(/C=C\c1ccc2c(c1)OCO2)NC1(C(=O)Nc2ccc3c(c2)OCCO3)CCCCC1 | 1600 (inactive)
CCC(C)NC(=O)/C=C/c1ccc(S(=O)(=O)NCc2ccco2)cc1 (centres undefined) | 1910 (inactive)
Cn1cnnc1SCc1nnc(-c2ccccc2Br)o1 | 1590 (inactive)
CCOc1ccc(/C=N/NC(=O)C(C)Sc2ccccn2)cc1OCC (centres undefined) | 1650 (inactive)
CCN(CCCNC(=O)CSc1cc(=O)n(C)c2cc(Cl)ccc12)Cc1ccccc1 | 3020 (active)
CC1CC(C)(C)NC(=S)N1CCC(=O)N1CCN(Cc2ccccc2)CC1 (centres undefined) | 1810 (inactive)
N#Cc1ccc(C(=O)Nc2nc(-c3cccs3)c(C(=O)C(F)(F)F)s2)cc1 | 2000 (inactive)
Fc1ccc(COc2cccc(-c3n[nH]c(=S)o3)c2)cc1 | 3340 (active)
O=C(O)Cc1sc(-c2ccc(C(=O)O)cc2)nc1-c1ccccc1 | 1940 (inactive)
CC(CC(=O)O)CC(=O)NNC(=O)c1cccc(Br)c1 (centres undefined) | 1850 (inactive)
CC(=O)Nc1ccc(S(=O)(=O)Nc2ccc(-c3ccc4nnc(C)n4n3)cc2)cc1 | 1930 (inactive)
